About 2,000 (36%) of roughly 5,500 compounds were called active. Inconclusive results (about 18%) are left out. No stated cut-off is given here; in the data, active means normalized growth mostly below about 0.91 (no sharp cut-off); inconclusive means no clear call, values can overlap the other calls; inactive means mostly above about 0.92. The list shows a part of the results.
Experiment: chemical genetic growth profiling, strain panel (AID 1159580);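 further: tested at 20 µM; growth read once vehicle control cultures reached saturation at 30 °C; 1 = growth at the plate median or of vehicle wells; lower values mean less growth of the strain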
Conditions: growth OD

Measured: normalized growth

CC(C)c1nc2ccccc2[nH]1
inactive: S. cerevisiae deletion strains, locus YAL013W, strain DEP1, active compounds read low 1.01 | S. cerevisiae deletion strains, locus YBR229C, strain ROT2, active compounds read low 1.03 | S. cerevisiae deletion strains, locus YCL061C, strain MRC1, active compounds read low 1.01 | S. cerevisiae deletion strains, locus YDL101C, strain DUN1, active compounds read low 1.03 | S. cerevisiae deletion strains, locus YDL134C, strain PPH21, active compounds read low 1.02 | S. cerevisiae deletion strains, locus YDR150W, strain NUM1, active compounds read low 0.993 | S. cerevisiae deletion strains, locus YEL061C, strain CIN8, active compounds read low 1.01 | S. cerevisiae deletion strains, locus YGR078C, strain PAC10, active compounds read low 1.01 | S. cerevisiae deletion strains, locus YHR030C, strain SLT2, active compounds read low 1.02 | S. cerevisiae deletion strains, locus YHR087W, strain rtc3, active compounds read low 1.03 | S. cerevisiae deletion strains, locus YJR043C, strain POL32, active compounds read low 1 | S. cerevisiae deletion strains, locus YJR075W, strain HOC1, active compounds read low 1.02 | S. cerevisiae deletion strains, locus YLR039C, strain RIC1, active compounds read low 1.01 | S. cerevisiae deletion strains, locus YLR058C, strain SHM2 (second series), active compounds read low 1.01 | S. cerevisiae deletion strains, locus YLR085C, strain ARP6, active compounds read low 1.03 | S. cerevisiae deletion strains, locus YLR262C, strain YPT6, active compounds read low 1 | S. cerevisiae deletion strains, locus YML094W, strain GIM5, active compounds read low 1.01 | S. cerevisiae deletion strains, locus YMR219W, strain ESC1, active compounds read low 1.01 | S. cerevisiae deletion strains, locus YMR263W, strain SAP30, active compounds read low 1.02 | S. cerevisiae deletion strains, locus YNL128W, strain TEP1, active compounds read low 1.01 | S. cerevisiae deletion strains, locus YNL153C, strain GIM3, active compounds read low 1.01 | S. cerevisiae deletion strains, locus YNL298W, strain CLA4 (second series), active compounds read low 1 | S. cerevisiae deletion strains, locus YNL322C, strain KRE1, active compounds read low 1.02 | S. cerevisiae deletion strains, locus YNR030W, strain Alg12, active compounds read low 1.01 | S. cerevisiae deletion strains, locus YOL006C, strain TOP1, active compounds read low 1 | S. cerevisiae deletion strains, locus YPL055C, strain LGE1, active compounds read low 1.04 | S. cerevisiae deletion strains, locus YPL241C, strain CIN2, active compounds read low 1 | S. cerevisiae deletion strains, locus YPR135W, strain CTF4, active compounds read low 1.05 | S. cerevisiae strains, strain wild type, active compounds read low 1.01
